PAFAH2 FP inh = PAFAH2 enzyme inhibitors, primary screen, biochemical, fluorescence polarization, human; Platelet-activating factor acetylhydrolase 2, cytoplasmic (Homo sapiens), Q99487; recombinant PAFAH2, FP-rhodamine activity probe; inhibition, % at 3.39 µM; 340,000 compounds, 0.99% hits; AID 492956, 2010;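 active means inhibition above the mean over all tested compounds plus 3 SD, cut at about 30% in these data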;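 further: inhibitors block probe labeling of enzyme so polarization drops; 0% = enzyme with DMSO and 100% = wells lacking PAFAH2 protein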
pPAFAH inh = pPAFAH enzyme inhibitors, primary screen, biochemical, fluorescence polarization, human; Platelet-activating factor acetylhydrolase (Homo sapiens), Q13093; recombinant pPAFAH, FP-rhodamine probe fluorescence polarization; 330,000 compounds, 1.5% hits; AID 463082, 2010; inhibition, % at 3.39 µM;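 active means inhibition above the mean inhibition across the screen plus 3 SD, cut at about 25% in these data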;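 further: inhibitors block binding of the rhodamine activity-based probe so polarization drops; 0% = enzyme with DMSO and 100% = wells lacking pPAFAH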
CTSL1 counter = Fasciola hepatica cathepsin L1 inhibitors, primary screen, counter-screen for PFM18AAP inhibitor project, biochemical, QFRET, fluorogenic peptide substrate | recombinant F. hepatica cathepsin L1, Z-Leu-Arg-MCA fluorescence | inhibition, % at 5.96 µM | 300,000 compounds, 0.49% hits | AID 1906, 2009;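 active means inhibition above the mean of all tested compounds plus 3 SD, set per screening campaign, cut at about 17% in these data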;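 further: 0% = plate median of test compound wells and 100% = 1 µM Z-Phe-Ala-diazomethylketone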
PAFAH1B3 FP inh = PAFAH1B3 enzyme inhibitors, primary screen, biochemical, fluorescence polarization, human; Platelet-activating factor acetylhydrolase IB subunit alpha1 (Homo sapiens), Q15102; recombinant PAFAH1B3, FP-rhodamine probe; inhibition, % at 3.39 µM; 340,000 compounds, 0.28% hits; AID 492972, 2010;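 active means inhibition above the screen-wide average of all tested compounds plus 3 SD, cut at about 25% in these data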;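 further: 0% = enzyme with DMSO only and 100% = wells lacking PAFAH1B3 protein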
PP5 primary = PP5 phosphatase inhibitors, primary screen, biochemical, fluorescence. Serine/threonine-protein phosphatase 5 (Homo sapiens), P53041. purified PP5c, OMFP substrate fluorescence. inhibition, % at 6.7 µM. 320,000 compounds, 0.18% hits. AID 1987, 2009;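 active means inhibition above the campaign's mean inhibition across all tested compounds plus 3 SD, cut at about 9.5% in these data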;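 further: 0% = DMSO only and 100% = 100 µM cantharidin control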
Target sequence (P53041 whole entry, looked up): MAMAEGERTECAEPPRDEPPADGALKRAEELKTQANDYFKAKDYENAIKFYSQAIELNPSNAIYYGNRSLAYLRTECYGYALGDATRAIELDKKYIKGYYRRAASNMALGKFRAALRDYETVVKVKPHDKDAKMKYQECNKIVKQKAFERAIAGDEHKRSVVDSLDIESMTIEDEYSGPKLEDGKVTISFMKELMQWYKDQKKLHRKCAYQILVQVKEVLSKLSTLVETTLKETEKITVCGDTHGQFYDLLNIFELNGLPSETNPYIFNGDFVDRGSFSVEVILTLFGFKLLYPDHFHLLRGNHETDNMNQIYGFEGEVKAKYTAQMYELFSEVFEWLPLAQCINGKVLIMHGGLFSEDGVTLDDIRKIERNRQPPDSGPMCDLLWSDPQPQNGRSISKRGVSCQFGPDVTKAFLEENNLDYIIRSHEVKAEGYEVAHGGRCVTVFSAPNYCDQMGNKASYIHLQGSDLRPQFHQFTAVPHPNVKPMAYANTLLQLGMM
PAFAH1B2 FP inh = PAFAH1B2 enzyme inhibitors, primary screen, biochemical, fluorescence polarization, human. Platelet-activating factor acetylhydrolase IB subunit alpha2 (Homo sapiens), P68402. recombinant PAFAH1B2, FP-rhodamine activity probe. inhibition, % at 3.39 µM. 340,000 compounds, 1.2% hits. AID 492953, 2010;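 active means inhibition above the mean of all tested compounds plus 3 SD, cut at about 24% in these data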;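 further: 0% = enzyme with DMSO and 100% = wells lacking PAFAH1B2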
* = called active by the depositor; · = no result given. Compounds with a hit are over-represented: about 3% of the library has one in this group of screens.

SMILES	PAFAH2 FP inh	pPAFAH inh	CTSL1 counter	PAFAH1B3 FP inh	PP5 primary	PAFAH1B2 FP inh
CN(C(=O)COC(=O)c1cc(-c2ccc(Cl)s2)nc2ccccc12)C1CCS(=O)(=O)C1 (configuration not stated)	-2	3	2	-4	3	-8
Cc1ccc(/C=N\NC(=O)/C(=C\Nc2nccc(C)n2)NC(=O)c2ccccc2)cc1	6	2	22*	10	2	0
Nc1ccc2c(c1)C(O)c1cccc(C(=O)O)c1-2 (configuration not stated)	-5	·	·	9	·	3
CN(C(=O)c1ccc(Cl)c([N+](=O)[O-])c1)C1(C)CCS(=O)(=O)C1 (configuration not stated)	1	4	-3	2	-3	1
N/C(CCS(=O)(=O)c1ccc(Cl)cc1)=N\OC(=O)c1ccccc1Cl	0	8	25*	1	-1	13
O=C(OCc1nnc(-c2ccccc2)o1)c1ccc([N+](=O)[O-])s1	31*	14	·	31*	4	24
CCC(=O)Nc1ccc(S(=O)(=O)Nc2cccc(C)c2)cc1OC	7	30*	-4	10	2	2
CCOC(=O)Cc1cc(=O)n2[nH]cc(-c3ccc(Cl)cc3)c2n1	4	32*	9	0	2	5
Oc1ccc2ccccc2c1N=Nc1ccc(F)cc1	-113	-6	8	-43	0	-42
CC(C)(CO)NCc1cccc(OCc2ccc(Cl)cc2)c1	7	-1	-3	5	4	2
CC(C)NC[C@H](O)COc1cccc2ccccc12	8	1	1	4	4	-2
O=C(CSc1ccccn1)Nc1ccc2c(c1)OCO2	·	5	2	·	3	·
Cc1nn(-c2ccccc2)c(C)c1/C=C/C(=O)OCC(=O)Nc1ccc(C(N)=O)cc1	6	-8	·	-4	1	-3
CCC(C)NC(=O)c1ccc(CS(=O)(=O)Cc2ccc(Cl)cc2)o1 (configuration not stated)	5	26*	1	12	0	7
Cc1ccc(/C(N)=N/OC(=O)c2ccc(F)cc2)cc1	6	0	-1	7	-2	3
Cc1ccccc1Cc1c(C)nc2c(C(=O)NCc3ccco3)cnn2c1C	-2	27*	-1	-7	3	-2
O=C(CCl)Nc1cn(-c2ccccc2)nc1-c1ccc(F)cc1	-1	-3	77*	2	0	1
O=C(OCCCN=C1NS(=O)(=O)c2ccccc21)c1cccs1	5	3	-4	12	1	1
CCOC(=O)/C(C#N)=C/c1cc(C)n(-c2ccc(C)cc2)c1C	-5	26*	3	6	1	-1
Cn1c(SCc2ccccc2C#N)nc2ccccc2c1=O	-3	1	5	8	4	2
CC(C)(C)CC(C)(C)c1ccc(O)c(CN2CCN(CCC#N)CC2)c1	-4	11	1	-1	-4	41*
O=C1C(Cl)=C(N2CCOCC2)C(=O)N1c1cccc(Cl)c1	7	3	57*	3	1	0
Cc1nc2c(S(=O)(=O)c3ccccc3)cnn2c(C)c1C	3	10	-4	5	0	3
CCOC(=O)c1c(C)oc2c1cc(NS(=O)(=O)c1ccc(C(=O)O)cc1)c1ccccc12	10	29*	3	7	0	4
COC(=O)C1=C(C)N(C)C(=O)/C1=C\c1ccco1	-3	6	5	7	0	2
SMILES	PAFAH2 FP inh	pPAFAH inh	CTSL1 counter	PAFAH1B3 FP inh	PP5 primary	PAFAH1B2 FP inh
CC(=O)Nc1ccc2c(c1)N(S(=O)(=O)c1cccs1)CCC2	1	5	-1	-1	0	0
CC(=O)Nc1cccc(/C(C)=N/Nc2ccc(S(=O)(=O)Nc3ccccc3C(=O)O)cc2[N+](=O)[O-])c1	38*	·	·	23	·	33*
CCOc1ccc(S(=O)(=O)N(CC)CC)cc1NC(=O)CSCc1c(C)noc1C	3	-4	-16	3	2	1
O=C(O)c1cccc(N/N=C(\N=Nc2ccccc2)c2ccccc2)c1	17	25*	-1	-5	5	3
Cc1ccc(S(=O)(=O)NC(C)c2ccccc2)cc1[N+](=O)[O-] (configuration not stated)	5	0	0	1	0	24*
N#CC(=C1C=CC(=NO)C(Cl)=C1)c1ccc(Cl)cc1	7	·	·	8	·	38*
Cc1coc2c1C(=O)C(=O)c1c-2ccc2c(C)cccc12	51*	56*	94*	19	8	21
Cc1cc(-c2ccc(C(C)C)c(S(=O)(=O)N3CCC(C)CC3)c2)on1	3	1	-4	12	1	-1
Cc1cccc(OCC(=O)Nc2ccc(N3CCCC3)cc2)c1C	11	30*	4	6	-2	5
O=C(CNC(=O)c1ccccc1)c1ccccc1	1	4	0	10	2	2
Cc1ccc(C)n1NC(=O)c1ccccc1O	9	32*	-1	2	3	-1
CCN(CC)S(=O)(=O)c1ccc2c(c1)nc(SC(C)C(N)=O)n2-c1ccc(OC)cc1 (configuration not stated)	5	26*	-1	2	4	-2
O=C1OCCN1C(=O)[C@H]1[C@H](c2ccc([N+](=O)[O-])cc2)C(c2ccc(F)cc2)=NN1c1ccc(Br)cc1	4	-1	·	3	·	-3
Cc1cccc(/N=C/c2nc(-c3ccccc3Br)oc2O)n1	66*	32*	67*	3	2	4
O=C(O)Cc1sc(N/N=C\c2ccncc2)nc1-c1ccccc1	4	25*	8	1	-2	-1
Cc1ccc(NC(=O)COC(=O)c2c(C)nn(-c3ccccc3)c2C)cc1	19	2	·	1	1	-1
CC1CN(CC(O)c2ccc(Br)cc2)CCO1 (configuration not stated)	-2	·	·	6	·	5

Assay outcomes deposited in PubChem by The Scripps Research Institute Molecular Screening Center.
